Where “and” joins values, the source holds several entries; their conditions need not be identical. Equal entries are not always repeated. Records with an inconclusive call do not appear. Calls of active or inactive are those of the source. Unless noted, calls come from the whole dose curve; as a rule, active = well fitted curve in the direction sought with a large enough effect; inconclusive = small, poorly fitted or top-dose-only effect, or another doubt; inactive = no such curve, though single readings can be large; an effect the other way counts as inactive or inconclusive.
How the values were obtained:
[1] = Cell Viability - HepG2 (AID 433; calls by dose curve;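 note: potency is the fitted concentration of half-maximal effect; cells exposed to compound for 40 hours; potency for ATP loss meaning cytotoxicity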); conditions: qHTS
Method in brief: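 ATP luminescence (CellTiter-Glo) after 40 h compound exposure, 37 °C, HepG2, 1500 cells/well, complete medium. Normalized: DMSO = basal, 100 uM tamoxifen = 100% inhibition. AC50 via standard Hill equation.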

[2] = Cell Viability - HUV-EC-C (AID 542); conditions: HUV-EC-C endothelial cell viability, qHTS; series mostly up to 92.2 µM;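 note: cells exposed to compound for 40 hours; % is set by controls: 0 for no effect and ±100 for the full control effect; nearly all actives have a fitted effect of over 35% in size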
Method in brief: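 CellTiter-Glo luminescence measured ATP loss in HUV-EC-C cells (1000/well) after 40 hr compound exposure at 37 °C, in complete culture medium. Concentration-response data were Hill-fitted to give AC50.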

[3] = Cellular Toxicity (caspase-3) HepG2 (AID 654); conditions: HepG2 caspase-3 activation, luminescence, 0% = DMSO only, 100% = tamoxifen; series mostly up to 92.2 µM;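 note: cells exposed to compound for 16 hours before reading; 0% = DMSO alone and 100% = caspase signal from 100 µM tamoxifen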
Method in brief: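 Caspase 3/7 activation is measured as a luminescence increase (aminoluciferin substrate) after 16 h compound exposure of human hepatocarcinoma HepG2 cells. AC50 values are Hill fits, scaled between DMSO baseline and 100 uM tamoxifen stimulation.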

[4] = Cellular Toxicity (caspase-3) BJ (AID 658); conditions: BJ fibroblasts, luminescence, normalized: DMSO 0%, staurosporine 100%; series mostly up to 91.7 µM;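 note: cells exposed to compound for 16 hours; 0% = DMSO basal and 100% = 10 µM staurosporine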
Method in brief: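 Plated BJ cells (1000/well) rested 5 hr, received compound for 16 hr at 37 °C, then Caspase-Glo 3/7 reagent for 1 hr at room temperature before luminescence reading.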

[5] = molecular target: Voltage-gated inwardly rectifying potassium channel KCNH2 (Homo sapiens) (UniProt Q12809); assay: qHTS Assay for Small Molecule Inhibitors of the Human hERG Channel Activity (AID 588834); conditions: U2OS BacMam hERG, FluxOR thallium flux fluorescence; series mostly up to 92.2 µM;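 note: top concentration of the series differs between compounds; % is set by controls: 0 for no effect and ±100 for the full control effect; lower thallium flux fluorescence means stronger hERG block; nearly all actives have a fitted effect of over 50% in size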
Chain of Voltage-gated inwardly rectifying potassium channel KCNH2 (Homo sapiens) (Q12809 whole entry, looked up): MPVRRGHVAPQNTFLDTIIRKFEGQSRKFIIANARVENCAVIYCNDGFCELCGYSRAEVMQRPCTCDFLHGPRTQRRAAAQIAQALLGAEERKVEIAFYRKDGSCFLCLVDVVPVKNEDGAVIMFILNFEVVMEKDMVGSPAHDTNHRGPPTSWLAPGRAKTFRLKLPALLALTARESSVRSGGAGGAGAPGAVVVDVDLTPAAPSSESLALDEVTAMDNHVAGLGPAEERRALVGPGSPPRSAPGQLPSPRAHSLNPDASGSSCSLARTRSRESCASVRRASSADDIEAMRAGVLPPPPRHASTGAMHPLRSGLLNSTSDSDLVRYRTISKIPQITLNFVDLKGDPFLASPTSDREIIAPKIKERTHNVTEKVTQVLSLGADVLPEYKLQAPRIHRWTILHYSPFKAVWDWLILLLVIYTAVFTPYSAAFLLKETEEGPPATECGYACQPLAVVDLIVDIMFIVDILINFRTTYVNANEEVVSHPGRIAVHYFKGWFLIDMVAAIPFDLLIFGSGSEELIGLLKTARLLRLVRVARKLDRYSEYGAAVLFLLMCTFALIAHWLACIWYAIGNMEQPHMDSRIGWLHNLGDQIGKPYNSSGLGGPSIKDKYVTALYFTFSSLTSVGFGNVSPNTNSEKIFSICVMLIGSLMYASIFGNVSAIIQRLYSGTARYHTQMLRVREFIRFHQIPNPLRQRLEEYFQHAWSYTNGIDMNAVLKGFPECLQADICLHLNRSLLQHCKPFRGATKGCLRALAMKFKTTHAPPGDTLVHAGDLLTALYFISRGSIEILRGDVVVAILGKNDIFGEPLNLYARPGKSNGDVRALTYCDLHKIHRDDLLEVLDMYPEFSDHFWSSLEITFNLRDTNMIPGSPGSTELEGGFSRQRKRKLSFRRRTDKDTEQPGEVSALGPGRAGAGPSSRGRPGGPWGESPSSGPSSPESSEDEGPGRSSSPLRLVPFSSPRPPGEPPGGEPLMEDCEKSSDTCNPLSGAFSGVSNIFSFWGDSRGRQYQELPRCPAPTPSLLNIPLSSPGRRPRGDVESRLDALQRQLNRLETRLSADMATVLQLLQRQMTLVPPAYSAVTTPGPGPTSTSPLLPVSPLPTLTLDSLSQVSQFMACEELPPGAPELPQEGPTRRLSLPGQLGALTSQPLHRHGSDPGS
Method in brief: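 Thallium-flux (FluxOR) read-out on FDSS: fluorescence read 10 s before and 2 min after stimulation buffer. hERG-BacMam-transduced U2OS cells, compound exposure about 10 min. AC50 by standard Hill equation.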

[6] = molecular target: Nuclear receptor ROR-gamma (Homo sapiens) (UniProt P51449); assay: qHTS assay for small molecule antagonists of the retinoid-related orphan receptor gamma (ROR-gamma) signaling pathway (AID 651802); conditions: ROR-gamma antagonist cell reporter assay; series mostly up to 92.2 µM;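 note: CHO cells with doxycycline-induced ROR-gamma expression; luciferase reporter luminescence driven by ROR response element; % is set by controls: 0 for no effect and ±100 for the full control effect; nearly all actives have a fitted effect of over 60% in size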
Chain of Nuclear receptor ROR-gamma (Homo sapiens) (P51449 whole entry, looked up): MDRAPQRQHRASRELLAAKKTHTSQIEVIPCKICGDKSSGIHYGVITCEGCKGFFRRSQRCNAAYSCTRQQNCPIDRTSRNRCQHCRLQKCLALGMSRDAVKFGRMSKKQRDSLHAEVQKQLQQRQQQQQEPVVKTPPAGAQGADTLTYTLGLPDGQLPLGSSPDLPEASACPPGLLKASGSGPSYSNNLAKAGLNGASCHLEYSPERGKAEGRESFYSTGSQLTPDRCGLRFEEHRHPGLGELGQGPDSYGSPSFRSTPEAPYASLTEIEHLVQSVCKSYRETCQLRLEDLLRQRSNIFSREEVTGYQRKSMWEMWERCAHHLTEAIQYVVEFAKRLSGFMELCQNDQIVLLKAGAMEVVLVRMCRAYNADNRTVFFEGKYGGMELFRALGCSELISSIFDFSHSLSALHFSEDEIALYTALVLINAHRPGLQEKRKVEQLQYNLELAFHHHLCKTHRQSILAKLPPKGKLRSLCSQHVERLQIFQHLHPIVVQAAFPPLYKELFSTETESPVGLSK
Method in brief: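 Luminescence (One-Glo, 30 min RT) measured 16 h after compound addition and doxycycline induction at 37C. Reporter: RORE-luciferase under TET-inducible ROR-gamma in CHO cells.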

[7] = qHTS assay for small molecule activators of the human pregnane X receptor (PXR) signaling pathway (AID 720659; call rule not given here; note: 0% is about no effect); conditions: DPX-2 HepG2 CYP3A4-luciferase, 24 h; series mostly up to 92.3 µM
[8] = molecular target: ATP-dependent 6-phosphofructokinase (Trypanosoma brucei brucei) (UniProt O15648); assay: qHTS Assay to Find Inhibitors of T. brucei phosphofructokinase: hit validation (AID 492961);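 note: luminescence reports ADP formed as PFK phosphorylates fructose-6-phosphate with ATP; % is set by controls: 0 for no effect and ±100 for the full control effect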; conditions: T. brucei PFK, ADP-Glo luminescence; series mostly up to 51.4 µM
Chain of ATP-dependent 6-phosphofructokinase (Trypanosoma brucei brucei) (O15648 whole entry, looked up): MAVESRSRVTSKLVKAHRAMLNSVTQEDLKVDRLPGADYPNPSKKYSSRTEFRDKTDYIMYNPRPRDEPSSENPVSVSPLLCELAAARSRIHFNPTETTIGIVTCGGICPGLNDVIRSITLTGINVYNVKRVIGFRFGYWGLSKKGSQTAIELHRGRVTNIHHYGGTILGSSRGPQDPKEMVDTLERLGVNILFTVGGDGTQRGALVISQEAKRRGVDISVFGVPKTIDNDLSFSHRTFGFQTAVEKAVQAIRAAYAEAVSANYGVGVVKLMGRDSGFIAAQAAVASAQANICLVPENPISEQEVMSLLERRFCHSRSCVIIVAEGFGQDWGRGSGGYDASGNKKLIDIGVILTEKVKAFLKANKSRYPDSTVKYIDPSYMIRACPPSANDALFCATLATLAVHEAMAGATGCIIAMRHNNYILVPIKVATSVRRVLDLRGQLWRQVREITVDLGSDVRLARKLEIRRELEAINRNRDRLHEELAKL
Method in brief: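 PFK 1.25 nM, F6P 0.5 mM, ATP 0.1 mM, MgCl2 5 mM, 0.1 M TEA pH 8.0, Tween20 0.01%, BSA 0.1%; 45 min RT. ADP-Glo two-step detection, luminescence. qHTS titration; curve fitting with curve-class categorization.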

[9] = S16 Schwann cell viability assay (CellTiter-Glo assay) (AID 624031); conditions: S16 rat Schwann cells viability, 24 h; series mostly up to 57.5 µM; note: nearly all actives have a fitted effect of over 70% in size; note: potency is the fitted concentration of half-maximal effect;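 for activity change, negative = cytotoxicity: cellular ATP luminescence as a viability measure; plate controls were DMSO-treated cells for no effect and cell-free wells for full effect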
Method in brief: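 CellTiter-Glo ATP luminescence counter-screen in untransfected S16 rat Schwann cells, 24h compound exposure at 37 degree Celsius after overnight seeding (500-750 cells/well); response scaled between cell-free wells and DMSO (0% activity), curves classed by r2 and magnitude.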

[10] = qHTS assay for small molecule agonists of the antioxidant response element (ARE) signaling pathway (AID 651741; active = well fitted activation curve with a large enough effect in the signal ratio; the % refers to the signal ratio; note: potency is the fitted concentration of half-maximal effect; for activation: % of control where 0% means no effect); conditions: HepG2 ARE-bla reporter, beta-lactamase FRET ratio, 16 h; series mostly up to 96 µM
Method in brief: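 Reporter: beta-lactamase under ARE, stably in HepG2. Exposure: 16 h, 37 C, compounds delivered in DMSO by pin tool after 5 h cell preincubation. Readout: FRET substrate fluorescence after 2 h at RT.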

[11] = qHTS assay for small molecule activators of the nuclear factor-kappa B (NF-kB) signaling pathway (AID 651749; active = well fitted activation curve with a large enough effect in the signal ratio; the % refers to the signal ratio; note: % of control where 0% means no effect); conditions: NF-kB-bla ME-180 cells, beta-lactamase FRET ratio, 16 h; stronger effect = higher value
Method in brief: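 Human ME-180 cervical cells with an NF-kB-bla construct; compounds added via 23 nL pin transfer, DMSO as vehicle; incubation 16 hr. Reporter activity measured by FRET disruption.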

[12] = system: 3D7; assay: qHTS profiling for inhibitors of Plasmodium falciparum proliferation (AID 504749); note: nearly all actives have a fitted effect of over 60% in size; note: potency is the fitted concentration of half-maximal effect; conditions: P. falciparum in erythrocytes, SYBR Green DNA, 72 h; series mostly up to 28.7 µM
Method in brief: (§1)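 Quantitative HTS: compounds pinned into medium, infected erythrocytes added (0.3% parasitemia, 2.5% hematocrit), 72 h culture at 37 C under 5% CO2. Saponin/Triton lysis with SYBR Green I, overnight RT, then fluorescence read.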

[13] = system: CP250; assay: as above; conditions: P. falciparum in erythrocytes, SYBR Green DNA, 72 h; series mostly up to 28.7 µM
Method in brief: as §1

[14] = system: P93_24; assay: as above; conditions: P. falciparum in erythrocytes, SYBR Green DNA, 72 h; series mostly up to 28.7 µM
Method in brief: as §1

[15] = Cell Viability - NIH 3T3 (AID 541); conditions: NIH 3T3 cell viability, qHTS; activity change, negative = cytotoxicity: at 92.2 µM (top of the series);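 note: cells exposed to compound for 40 hours; plate controls were DMSO alone for no effect and tamoxifen positive control for full effect; nearly all actives have a fitted effect of over 25% in size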
Method in brief: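 Intracellular ATP (CellTiter-Glo luminescence, 20 min at room temperature) measured after 40 hr compound exposure at 37 °C of 1000 NIH 3T3 mouse fibroblasts/well in complete medium; AC50 derived by Hill-equation modelling of qHTS concentration-response curves.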

[16] = qHTS assay for small molecule antagonists of peroxisome proliferator-activated receptor delta signaling (AID 588535; active = well fitted inhibition curve with a large enough effect in the signal ratio, with a control signal flat, not every such curve was filed as active; the % refers to the signal ratio;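 for max response: cells co-treated with a PPAR-delta agonist as stimulator during compound exposure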); conditions: HEK293T PPARd-UAS-bla, beta-lactamase FRET ratio, 18 h; 460 nm channel
Method in brief: (§2)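 Inhibition of PPAR-delta response element-driven beta-lactamase expression is measured in HEK293T cells exposed to a compound titration series for 18 hrs at 37 C. Half-maximal inhibition comes from Hill equation fitting.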

[17] = molecular target: Peroxisome proliferator-activated receptor delta (Homo sapiens) (UniProt Q03181); assay: as above; conditions: HEK293T PPARd-UAS-bla, beta-lactamase FRET ratio, 18 h; series mostly up to 76.7 µM
Chain of Peroxisome proliferator-activated receptor delta (Homo sapiens) (Q03181 whole entry, looked up): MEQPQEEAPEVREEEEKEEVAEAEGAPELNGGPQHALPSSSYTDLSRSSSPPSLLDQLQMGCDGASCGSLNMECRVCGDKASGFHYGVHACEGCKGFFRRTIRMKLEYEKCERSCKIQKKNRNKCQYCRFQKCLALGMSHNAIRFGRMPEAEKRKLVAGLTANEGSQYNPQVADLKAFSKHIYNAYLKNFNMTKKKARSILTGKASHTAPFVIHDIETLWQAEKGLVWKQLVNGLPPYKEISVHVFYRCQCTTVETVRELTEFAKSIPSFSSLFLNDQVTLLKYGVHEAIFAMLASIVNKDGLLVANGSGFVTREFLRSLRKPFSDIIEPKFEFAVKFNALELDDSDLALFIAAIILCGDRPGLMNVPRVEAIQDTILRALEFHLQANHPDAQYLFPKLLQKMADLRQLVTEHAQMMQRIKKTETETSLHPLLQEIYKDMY
Method in brief: as §2

[18] = qHTS assay for small molecule disruptors of the mitochondrial membrane potential - 5 hr assay (AID 651755; calls by dose curve; note: nearly all actives have a fitted effect of over 40% in size; note: potency is the fitted concentration of half-maximal effect); conditions: JC-1-type ratio dye; series mostly up to 92.2 µM
Method in brief: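 Seed HepG2 overnight, add compound, incubate 5 hr at 37C and 5% CO2, stain 30 min with Mito-MPS, then measure monomer (490/535 nm) and aggregate (540/590 nm) fluorescence.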

[19] = system: PC26; assay: qHTS profiling for inhibitors of Plasmodium falciparum proliferation (AID 504749); note: nearly all actives have a fitted effect of over 60% in size; note: potency is the fitted concentration of half-maximal effect; conditions: P. falciparum in erythrocytes, SYBR Green DNA, 72 h; series mostly up to 28.7 µM
Method in brief: as §1

[20] = molecular target: Cytochrome P450 3A4 (Homo sapiens) (UniProt P08684); assay: qHTS Assay for Activators of Cytochrome P450 3A4 (AID 885); conditions: recombinant CYP3A4, Luciferin-PPXE luminescence, 60 min; series mostly up to 57.1 µM; note: nearly all actives have a fitted effect of over 65% in size
Chain of Cytochrome P450 3A4 (Homo sapiens) (P08684 whole entry, looked up): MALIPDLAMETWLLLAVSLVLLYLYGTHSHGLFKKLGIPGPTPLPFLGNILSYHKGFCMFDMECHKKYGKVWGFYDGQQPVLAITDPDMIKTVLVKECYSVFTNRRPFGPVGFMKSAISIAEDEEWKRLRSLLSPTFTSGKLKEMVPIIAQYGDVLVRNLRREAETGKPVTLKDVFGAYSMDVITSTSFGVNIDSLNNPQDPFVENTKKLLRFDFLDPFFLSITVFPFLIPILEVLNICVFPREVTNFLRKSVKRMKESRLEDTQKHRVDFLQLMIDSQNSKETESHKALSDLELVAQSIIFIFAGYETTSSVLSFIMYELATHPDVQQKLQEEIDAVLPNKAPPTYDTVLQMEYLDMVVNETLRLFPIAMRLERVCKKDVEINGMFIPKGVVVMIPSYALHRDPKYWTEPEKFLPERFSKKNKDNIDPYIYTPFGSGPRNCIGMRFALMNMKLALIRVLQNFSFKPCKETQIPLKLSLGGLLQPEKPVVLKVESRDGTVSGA
Method in brief: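 Using 20nM recombinant human CYP3A4 in potassium phosphate (200mM), substrate Luciferin-PPXE at 25uM, luminescent luciferin detection followed a 60-min RT NADPH reaction; data scaled to 57 uM ketoconazole.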

COc1c2ccoc2cc2oc(=O)ccc12
inactive: Potency [1] > 92 µM | outcome [2] | outcome [3] | outcome [4] | Potency [5] | Potency [6] | outcome [7]

S=C1NC=NC2N=CNC12 (stereo not drawn)
active: Potency [1] 1.23 µM | Potency [10] 23.7 µM
inactive: outcome [2] | outcome [3] | outcome [4] | outcome [8] | Potency [5] | Potency [9] | activation [11] 1.89% | Potency [6] | Potency [12] | Potency [13] | Potency [14] | outcome [7]

Cc1ccc(N)c([N+](=O)[O-])c1
-16.3% and -11.9%: max response [16]
inactive: Potency [1] > 92 µM | Potency [15] | outcome [2] | outcome [4] | Potency [17] | Potency [5] | Potency [18]

CC(=O)OC/C=C(\C)CCC=C(C)C
-10.2% and 0.451%: max response [16]
inactive: Potency [1] > 92 µM | Potency [15] | outcome [2] | outcome [3] | Potency [17] | Potency [5] | Potency [6] | outcome [7]

CCCCOCCO
inactive: Potency [1] > 92 µM | Potency [15] | outcome [2] | Potency [17] | Potency [10] | activation [11] 0.401% and -0.541% and 0.482% | Potency [18] | Potency [6] | outcome [7]
1.73% and 13.5% and -16.7%: max response [16]

CN1CC[C@H](CN2c3ccccc3Sc3ccccc32)C1
active: Potency [9] 36.1 µM | Potency [14] 7.08 µM | Potency [19] 13.5 µM
inactive: outcome [8]

O=C1c2ccccc2C(=O)C1c1ccc2ccccc2n1
inactive: outcome [2] | outcome [3] | outcome [4] | outcome [20] | activation [11] -1.78% and 4.34%
active: Potency [10] 1.37 µM and 1.5 µM | Potency [18] 1.68 µM

CCC(O)OC(O)CC (stereo not drawn)
inactive: Potency [1] > 92 µM | Potency [15] | activation [11] 0.14% [middle of 4 runs] | outcome [7]

CC1=CC(C)(C)Nc2ccccc21
34.8% and 1.74%: max response [16]
inactive: Potency [1] > 92 µM | Potency [15] | outcome [2] | outcome [20] | Potency [17] | Potency [6]

CN(C)CCCCCCN(C)C
inactive: Potency [1] > 92 µM | Potency [15] | outcome [3] | outcome [4] | outcome [8] | Potency [17] | Potency [9] | Potency [10] | Potency [12] | Potency [13] | Potency [14] | Potency [19]
53.3%: max response [16]
